Sampled rows, rich in hits. Any-hit rate of the full collection: about 3.2%.
Tau fluor counter – counter-screen for tau fibril formation inhibitors; Potency, µM (top dose mostly 57.7 µM); AID 1463; tau K18 P301L Alexa594 fluorescence, heparin fibrillization; 280,000 compounds, 0.93% hits; further: nearly all actives have a fitted effect of over 55% in size
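Human tau K18 P301L (15 uM unlabeled, 0.24 uM Alexa 594-labeled) in 100 mM sodium acetate pH 7 with 20 uM heparin, 6 hr at 37 C. ThT 30 uM added, 1 hr ambient; Alexa 594 FP and total fluorescence read at 555/632 nm.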
Tau ThT inhib – tau fibrillization inhibition (ThT binding) | AID 1460 | Potency, µM (doses to about 57.4 µM), actives largely listed as inhibitors | P10636 | 270,000 compounds, 2.1% hits | recombinant tau K18 P301L, heparin-induced fibrillization, ThT fluorescence; further: nearly all actives have a fitted effect of over 55% in size
Target sequence (P10636 561-689 P618L limits assumed): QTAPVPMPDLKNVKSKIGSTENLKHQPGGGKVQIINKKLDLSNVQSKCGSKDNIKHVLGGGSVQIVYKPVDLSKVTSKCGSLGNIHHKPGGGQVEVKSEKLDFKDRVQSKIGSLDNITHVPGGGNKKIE
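Fibril formation assay: tau K18 P301L at 15 uM with trace Alexa 594 label, heparin inducer 20 uM, pH 7 sodium acetate buffer, 37 C for 6 hr; endpoint ThT signal.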
Tau fibril FP – blocks human tau fibril formation measured by polarization. P10636. K18 P301L tau heparin fibrillization, Alexa594 FP, 6 h. Potency, µM (top dose mostly 57.7 µM), actives largely listed as inhibitors. 280,000 compounds, 0.39% hits; further: nearly all actives have a fitted effect of over 55% in size
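Heparin (20 uM) drove fibril formation of recombinant tau K18 P301L, 15 uM unlabeled with 0.24 uM Alexa 594 label, for 6 hr at 37 C in 100 mM sodium acetate pH 7. Fluorescence polarization (555/632 nm) read 1 hr after 30 uM ThT.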
TexasRed fluor – counter-screen for TRb-SRC2 inhibitors: fluorescence interference | AID 1479 | Potency, µM (highest dose often 106 µM) | 280,000 compounds, 0.29% hits | TRb/SRC2 Texas Red total fluorescence interference; active means well fitted curve in either direction with a large enough effect; inconclusive means small, poorly fitted or top-dose-only effect
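Human TRb ligand-binding domain at 0.6 uM with 20 nM Texas Red SRC2 peptide in Tris buffer containing 1 uM T3 and 5% DMSO, incubated with compound 5 h at ambient temperature. Total fluorescence (555/632 nm) calculated as parallel + 2 × perpendicular.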
TRb-SRC2 inh – disrupts binding of human TR beta to SRC2. P10828. TRbeta-SRC2 peptide binding, fluorescence polarization; receptor liganded with 1 µM T3. Potency, µM (titrated, usually from 106 µM), most hits filed as inhibitors. 280,000 compounds, 0.065% hits; further: nearly all actives have a fitted effect of over 50% in size
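Polarization signal, normalized between peptide-alone and full complex controls, measured compound effects on T3-liganded human TRb LBD (0.6 uM) binding 20 nM Texas Red SRC2 peptide after 5 hr.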
RGS12 GoLoco inh – blocks human Gai1 binding to RGS12 GoLoco peptide, red readout; Gai1:RGS12 GoLoco peptide FP, rhodamine, 10 min; Potency, µM (series often up to 61.6 µM), hits mostly inhibitors; 230,000 compounds, 0.44% hits; AID 880; active means well fitted inhibition curve with a large enough effect, not every such curve was filed as active; inactive means no such curve, though single readings can be large or run the other way; further: nearly all actives have a fitted effect of over 30% in size
Target sequence (P63096 whole entry, looked up): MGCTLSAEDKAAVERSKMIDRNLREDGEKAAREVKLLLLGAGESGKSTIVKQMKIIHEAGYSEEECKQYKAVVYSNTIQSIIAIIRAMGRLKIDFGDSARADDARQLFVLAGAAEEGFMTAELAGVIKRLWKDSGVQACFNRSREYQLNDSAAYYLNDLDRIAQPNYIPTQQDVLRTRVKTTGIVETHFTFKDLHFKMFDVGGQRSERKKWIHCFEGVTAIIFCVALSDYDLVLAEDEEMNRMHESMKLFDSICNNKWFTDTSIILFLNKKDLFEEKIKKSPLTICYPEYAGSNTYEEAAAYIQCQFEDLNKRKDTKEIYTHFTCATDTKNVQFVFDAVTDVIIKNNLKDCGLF
Numbers stand for hits; . = inactive; ? = inconclusive; / = no result shown; ! = not active in a repeat; [ ] = dose if it differs, or a comment. Unless noted, the call rests on the fitted dose curve; in most records, active means well fitted curve in the direction sought with a large enough effect; inconclusive means small, poorly fitted or top-dose-only effect, or another doubt; inactive means no such curve, though single readings can be large; an effect the other way counts as inactive or inconclusive.

SMILES | Tau fluor counter | Tau ThT inhib | Tau fibril FP | TexasRed fluor | TRb-SRC2 inh | RGS12 GoLoco inh
CCOc1cc(CNCCSc2nnnn2C)cc(Cl)c1OCc1ccc(Cl)cc1 | ? | ? | . | 20µM[quencher] | . | /
CC(=O)c1cccc(Nc2nc(-c3ccccc3)cs2)c1 | 7.94µM[quencher] | ? | ? | . | . | .
C=CC1=C2C=C(C3CC3)N(Cc3ccco3)C=C2C(=O)C(C)(OC(=O)c2ccco2)C1=O (configuration not stated) | .[11.6 µM] | .[11.5 µM] | .[11.6 µM] | .[11.2 µM] | .[11.2 µM] | .[14.2 µM]
COc1ccc(C2c3c(oc4ccccc4c3=O)C(=O)N2c2ccccn2)cc1OC (configuration not stated) | . | . | . | . | . | .
CCNC(=O)c1c(NC(=O)c2nc(S(=O)(=O)CC)ncc2Cl)sc2c1CCCC2 | . | 6.31µM | . | ? | . | /
COC(=O)C1=C(C)N(CCc2ccccc2)C(=O)/C1=C\c1ccco1 | . | 17.8µM | . | . | . | .
Cc1ccc(NC2=C/C(=N/S(=O)(=O)c3cccs3)c3ccccc3C2=O)cc1 | 8.9µM[quencher] | ? | . | . | . | .
CN(C)c1nc(N/N=C/c2ccccc2O)nc(Nc2ccc(F)cc2)n1 | 8.9µM[quencher] | ? | ? | . | . | .
NC(Cc1ccccc1)(C(=O)O)C(=O)O | / | / | / | / | / | .[14.2 µM]
Cc1ccc(C)c(Oc2cc(NC(=O)CCCn3nc(C)c([N+](=O)[O-])c3C)cc([N+](=O)[O-])c2)c1 | . | . | . | . | . | .
O=C(CN1CCCCC1)Nc1cccc(Cl)c1 | . | . | . | . | . | .
CNC(=O)c1c(NC(=O)Cc2coc3ccc(C)cc23)sc2c1CCCC2 | ? | ? | . | ? | . | /
CCCSc1nnc(NC(=O)c2sc3nc(-c4cccs4)ccc3c2N)s1 | ? | 7.94µM | . | . | . | .
Nc1ncc(S(=O)(=O)N2CCN(c3ccccc3)CC2)cn1 | . | . | . | 0.0056µM[quencher] | . | /
Cc1[nH][nH]c(=O)c1C(c1c(C)[nH][nH]c1=O)c1cn(Cc2cccc3ccccc23)c2ccccc12 | ? | 10µM | ? | . | ? | .
COc1ccc(C[C@H](O)CN2CCOCC2)cc1 | / | / | / | / | / | .[14.2 µM]
COc1ccc(C2CC(=O)c3cc(-c4nc(-c5cccc([N+](=O)[O-])c5)cs4)c(=O)n(-c4ccccc4C)c3C2)cc1 (configuration not stated) | . | . | . | 89µM[quencher] | . | /
CCn1c(CN2CCCCC2)nc2cc(NC(=O)COc3ccccc3C(C)(C)C)ccc21 | . | . | . | 282µM[quencher] | . | /
C=CC[C@@H]1C=C[C@@H](O/N=C\c2ccc(C(=O)N3[C@H](c4ccc(C)cc4)[C@@H](C)CC[C@H]3C(=O)OC)cc2)[C@@H](CO)O1 | .[11.6 µM] | .[11.5 µM] | .[11.6 µM] | .[11.2 µM] | .[11.2 µM] | /
COc1ccc(NC(=O)Cc2ccc(C)cc2)c([N+](=O)[O-])c1 | . | . | . | . | . | .
O=C(Nc1ccc(-n2ccc(C(F)(F)F)n2)cc1)Nc1cccc(Cl)c1 | ? | . | 3.5µM | . | . | .
COC(=O)C1=C(C(=O)OC)[C@@H]2N(C)c3ccccc3[C@@]23C[C@@H](C(=O)OC)N(S(=O)(=O)c2ccc(C(F)(F)F)cc2)C3=N1 | .[11.6 µM] | .[11.5 µM] | .[11.6 µM] | .[11.2 µM] | .[11.2 µM] | .[14.2 µM]
COc1ccccc1NS(=O)(=O)c1cc(NC(=O)Nc2ccccc2)ccc1N1CCCCC1 | ? | . | 22µM | . | . | .
CC(=O)Nc1cccc(C(=O)/C=C/c2ccc(/C=C/C(=O)c3cccc(NC(C)=O)c3)cc2)c1 | ? | ? | . | . | . | .
CC(Sc1nnc(NC2CCCCC2)s1)C(=O)Nc1ccc2c(c1)C(=O)c1ccccc1C2=O (configuration not stated) | 16µM[quencher] | ? | . | . | . | .
SMILES | Tau fluor counter | Tau ThT inhib | Tau fibril FP | TexasRed fluor | TRb-SRC2 inh | RGS12 GoLoco inh
COc1c(-c2ccc(O)cc2)oc2cc(O)cc(O)c2c1=O | . | . | . | . | . | .
CN1C(=O)C(N=Nc2ccccc2C(=O)O)N(C)C1=S (configuration not stated) | . | 4.5µM | . | . | . | .
COc1ccc(Nc2ncnc3sc(-c4ccccc4)cc23)cc1 | 7.9µM[quencher] | ? | ? | . | . | .
CC(=O)/C(=N/Nc1ccccc1Cl)Sc1nnc(C(O)c2ccccc2)n1-c1ccccc1 (configuration not stated) | . | . | . | . | . | .
Cc1[nH]c2ccccc2c1/C=N/Nc1nc2ccccc2[nH]1 | ? | / | . | . | . | .
O=C(Nc1nnc(S(=O)(=O)N2CCCCCC2)s1)c1ccccc1Cl | ? | ? | . | . | . | /
COc1ccc(NC(=O)Cn2c(=O)n(Cc3ccco3)c(=O)c3cc(OC)c(OC)cc32)cc1 | . | . | ? | . | . | /
